Compounds with a hit are over-represented: about 1.3% of the library has one in this group of screens.
NCOA2 inhibitor: human SRC2 (NCOA2) inhibition; inhibition, % at 9 µM; Q15596; actives 0.17% (n = 370,000); HEK293 GAL4-SRC2 luciferase reporter, luminescence;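 active = inhibition above the mean inhibition of all tested compounds plus 3 SD, set per campaign, cut at about 52% in these data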
COUP-TFII inh: blocks human COUP-TFII nuclear receptor; P24468; HEK293T NGFI-A luciferase reporter, luminescence; inhibition, % at 8.6 µM; actives 0.7% (n = 370,000);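 active = inhibition above a per-plate cutoff, mean inhibition of test wells between control levels plus 3 SD, cut at about 38% in these data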;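 note: cells cotransfected with COUP-TFII expression vector driving the NGFI-A reporter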
NCOA1 inh: human NCOA1 inhibition; actives 0.12% (n = 360,000); inhibition, % at 3.6 µM; AID 588354; HEK293 GAL4-SRC1 luciferase reporter, luminescence;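 active = inhibition above the campaign mean plus 3 SD, with each screening campaign given its own cutoff, cut at about 60% in these data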
SRC3 inh: inhibits human SRC3 coactivator; Q9Y6Q9; HEK293 GAL4-SRC3 luciferase reporter, luminescence; inhibition, % at 3.6 µM; actives 0.17% (n = 360,000); AID 588352;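 active = inhibition above a per-campaign cutoff, the mean of all compounds plus 3 SD, cut at about 60% in these data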;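 note: higher means less SRC3-driven luciferase light from the GAL4 reporter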
NR5A2 inv ag: NR5A2 inverse agonism in reporter assay. HEK293T StAR-luciferase reporter, LRH-1 transfected, 24 h. actives 0.13% (n = 360,000). inhibition, % at 3.6 µM;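 active = inhibition above the mean inhibition of all tested compounds plus 3 SD, cut at about 73% in these data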
Target sequence (O00482 whole entry, looked up): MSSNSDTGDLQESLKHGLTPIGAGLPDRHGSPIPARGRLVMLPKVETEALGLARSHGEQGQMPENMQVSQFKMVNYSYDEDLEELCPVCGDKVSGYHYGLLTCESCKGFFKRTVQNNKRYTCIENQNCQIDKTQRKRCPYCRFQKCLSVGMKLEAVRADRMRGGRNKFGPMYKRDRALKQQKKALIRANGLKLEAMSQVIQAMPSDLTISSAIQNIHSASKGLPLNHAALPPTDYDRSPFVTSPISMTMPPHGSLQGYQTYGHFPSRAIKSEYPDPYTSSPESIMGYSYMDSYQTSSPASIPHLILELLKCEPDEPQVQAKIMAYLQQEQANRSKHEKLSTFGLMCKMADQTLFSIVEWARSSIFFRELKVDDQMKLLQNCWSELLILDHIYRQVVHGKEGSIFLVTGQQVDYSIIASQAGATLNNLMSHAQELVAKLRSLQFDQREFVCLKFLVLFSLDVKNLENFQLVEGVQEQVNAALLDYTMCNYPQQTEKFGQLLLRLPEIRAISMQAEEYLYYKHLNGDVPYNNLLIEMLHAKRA
Gli-Sufu block: Gli-Sufu pathway antagonism; actives 0.74% (n = 340,000); inhibition, % at 5 µM; Sufu-KO-LIGHT fibroblasts, Gli luciferase reporter luminescence; AID 588413;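 active = inhibition above about 55%, limit read from the data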
Gli antag conf: confirmation of Gli-SUFU pathway antagonists; shares compounds with Gli-Sufu block; Sufu-KO-LIGHT cells, Gli luciferase reporter, luminescence; inhibition, % at 5 µM; actives 40% (n = 2,500); AID 602428;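 active = mean inhibition at 5 µM reaching about 45%, limit read from the data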
Gli cytotox: cytotoxicity counter-screen for Gli-SUFU antagonists; cytotoxicity, % at 5 µM; actives 32% (n = 2,500); AID 651994; Sufu-KO-LIGHT cells cytotoxicity, ATP luminescence; shares compounds with Gli-Sufu block;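 active = mean cytotoxicity at 5 µM above about 25%, limit read from the data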;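 note: cells exposed to compound overnight for roughly 16 to 18 hours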
Wnt3a cs: Wnt3a reporter inhibition counter-screen. shares compounds with Gli-Sufu block. Wnt-LIGHT cells, Wnt3a-driven luciferase reporter, luminescence. inhibition, % at 6.25 µM. actives 20% (n = 2,500);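 active = mean inhibition above about 25%, limit read from the data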
A number is an active result; n = inactive; x = no result given.

SMILES	NCOA2 inhibitor	COUP-TFII inh	NCOA1 inh	SRC3 inh	NR5A2 inv ag	Gli-Sufu block	others
O=C(/C=C/c1ccccc1)N1Cc2ccccc2-n2nncc2C1	n	n	n	n	n	x
COc1ccc(CC(=O)N(CCN(C)C)CC2CCCN(Cc3ccccc3F)C2)cc1 (centres undefined)	n	n	n	n	n	n	Gli antag conf=n;Gli cytotox=n;Wnt3a cs=n
CCCCCCCn1c(=O)c(C(=O)Nc2cnccn2)c(O)c2ccccc21	n	n	n	n	n	n
Cc1ccccc1[N+](=O)[O-]	n	n	n	n	n	n
C=CCC1(Nc2ccccc2)CC(C)N(C)CC1C (centres undefined)	n	n	n	n	n	n
CN1C2CCC1C(C(=O)Oc1ccccc1)C(c1ccc(Cl)cc1)C2 (centres undefined)	n	n	x	x	x	x
CNP1(NC)=NC(C(F)(F)F)=NC(C(F)(F)F)=N1	n	n	n	n	n	56.0	Gli antag conf=n;Gli cytotox=n;Wnt3a cs=n
COc1ccc([C@@H]2C[C@H]3[C@@H](CN2)CON3C)cc1	n	n	x	x	x	x
Cc1ccc(OC(=O)N(C)C[C@H]2OCc3cnnn3CCCC(=O)N([C@H](C)CO)C[C@@H]2C)cc1	n	n	n	n	n	x
CC(NC(=O)OCc1ccccc1)P(=O)(Oc1ccccc1)Oc1ccccc1 (centres undefined)	n	n	x	x	x	x
CC=CC(C)=CC(C)C(=O)CC(O)CC1CC(=O)NC(=O)C1 (centres undefined)	n	39.4	n	n	n	x
CC(C)CCP(=O)(O)O	n	n	x	x	x	x
CCOC(=O)[C@]12Cc3cc(C)ccc3[C@H]1N(C1CCCCC1)C(=O)c1ccccc12	n	n	x	x	n	x
CC1Oc2cc3c(-c4c(O)cc(O)c5c(O)c6c(cc45)OC(C)C(C)C6=O)c(O)cc(O)c3c(O)c2C(=O)C1C (centres undefined)	x	x	n	n	n	68
CCCC(=O)NC1=C(N2CC2)C(=O)C(NC(=O)CCC)=C(N2CC2)C1=O	n	n	n	n	n	n
CC(C)(C)n1nnnc1C(c1ccccc1)N1CCC2(CC1)C(=O)NCN2c1ccccc1 (centres undefined)	n	n	n	n	n	x
Cc1cccc(-n2c(/C=C/c3ccc([N+](=O)[O-])o3)nc3ccccc3c2=O)c1	n	n	n	n	n	72.5	Gli antag conf=62.9;Gli cytotox=30.6;Wnt3a cs=n
C[C@H]1CCC[C@@H](O)CCC/C=C/c2cc(O)cc(O)c2C(=O)O1	n	n	n	64	n	n
COc1ccc(NC(=O)c2cn(CCC#N)nc2-c2ccccc2)cc1	n	n	n	n	n	n
COc1cc2c(c(OC)c1OC)-c1ccc(O)c(=O)cc1C(NC(C)=O)CC2 (centres undefined)	n	n	n	n	n	61.4	Gli antag conf=65.9;Gli cytotox=60.9;Wnt3a cs=29.2
C[C@H]1CC[C@@H]2[C@@H](C)[C@H]3[C@H](C[C@H]4[C@@H]5CC=C6C[C@@H](O[C@@H]7O[C@H](CO)[C@H](O)[C@H](O[C@@H]8O[C@H](CO)[C@@H](O)[C@H](O)[C@H]8O)[C@H]7O[C@@H]7O[C@@H](C)[C@H](O)[C@@H](O)[C@H]7O)CC[C@]6(C)[C@H]5CC[C@]34C)N2C1	n	n	n	n	n	n
COC(=O)C1=C(c2cc3ccccc3o2)C[C@@H]2CC[C@H]1N2C(=O)N1CCC(C)CC1	n	n	n	n	n	n	Gli antag conf=n;Gli cytotox=n;Wnt3a cs=n
C#CCNc1ccncc1S(=O)(=O)NC(=O)NC(C)C	n	n	n	n	n	56.9	Gli antag conf=n;Gli cytotox=n;Wnt3a cs=n
[Cl][Pt+2][Cl].[NH-]C1CCCCC1[NH-] (centres undefined)	n	n	n	n	n	n
CC(NC(=O)OCc1ccccc1)[P+](=O)O (centres undefined)	n	n	x	x	x	x
SMILES	NCOA2 inhibitor	COUP-TFII inh	NCOA1 inh	SRC3 inh	NR5A2 inv ag	Gli-Sufu block	others
Nc1ccc(C2(c3ccc(N)cc3)CN3CCC2CC3)cc1	n	n	n	n	n	71.5	Gli antag conf=n;Gli cytotox=n;Wnt3a cs=n
COC(=O)C1=C(c2cc3ccccc3o2)C[C@@H]2CC[C@H]1N2C(=O)N1CCC(O)CC1	n	n	n	n	n	n
Cn1c(=O)n(C)c2cc([N+](=O)[O-])c(N3CCNCC3)cc21	n	n	n	n	n	57
COc1ccc(-[n+]2c(-c3ccccc3)cc(-c3ccc(C)cc3)cc2-c2ccccc2)cc1	n	77	66	79	86	91
CC1=CC(C)CC(C)OC(=O)CC(c2ccc(O)cc2)NC(=O)C(Cc2c(Br)[nH]c3ccccc23)N(C)C(=O)C(C)NC(=O)C(C)C1 (centres undefined)	n	n	n	n	n	83
COC(=O)C1=C(C(=O)OC)SC2(S1)C(C(=O)OC)=C(C(=O)OC)Sc1c2ssc1=O	n	n	n	n	n	n
COc1ccccc1N1CCN(Cc2ccc(Br)s2)CC1	n	n	n	n	n	57.9	Gli antag conf=n;Gli cytotox=n;Wnt3a cs=n
COc1ccc2c(c1)C(NC(C)=O)CCc1cc(OC)c(OC)c(OC)c1-2 (centres undefined)	n	n	n	n	n	n	Gli antag conf=50.4;Gli cytotox=64.2;Wnt3a cs=n
COc1ccc(OC)c(CC(=O)O)c1	n	n	n	n	n	n
Cc1c(P(=S)(c2ccccc2)c2ccccc2)c2ccccc2n1C	x	n	x	x	x	x
CC12CCC(O)CC1CCC1C2CCC2(C)C(C3=CC(=O)OC3)C(O)CC12O (centres undefined)	n	51	n	67	86	n
CNC(=O)Nc1ccc(C(=O)N/N=C\C23CC[C@@H](O)CC2(O)CC[C@@H]2[C@@H]3CCC3(C)C(C4=CC(=O)OC4)CCC23O)cc1 (some centres undefined)	n	n	n	n	n	n
CN1C(=O)C(=Cc2ccccc2Oc2ccc(Cl)cc2)C(=O)N(C)C1=O	n	n	n	n	n	n	Gli antag conf=n;Gli cytotox=n;Wnt3a cs=n
N#CCCn1cc(C(=O)Nc2ccc(F)cc2)c(-c2ccccc2)n1	n	n	n	n	n	n	Gli antag conf=n;Gli cytotox=n;Wnt3a cs=n
O=[N+]([O-])NC1=NCN(Cc2ccco2)CN1Cc1ccco1	n	n	n	n	n	90.9	Gli antag conf=n;Gli cytotox=n;Wnt3a cs=n
Cc1cc(/C=C2\C(=O)NC(=O)N(c3ccc(Cl)cc3)C2=O)c(C)n1-c1sc2c(c1C#N)CCCC2	n	n	n	n	n	n	Gli antag conf=55.5;Gli cytotox=46.8;Wnt3a cs=n
COc1cc(C2c3cc4c(c(O)c3CC3COC(=O)C32)OCO4)cc(OC)c1OC (centres undefined)	n	n	n	n	n	62.3	Gli antag conf=57.4;Gli cytotox=63.5;Wnt3a cs=n
CCCCCCn1c(=O)c(C(=O)Nc2ncccc2C)c(O)c2ccccc21	n	n	n	n	n	n
O=C1C(=O)c2cccc3cccc1c23	n	n	n	n	n	n
C=C1C(=O)O[C@H]2C[C@@H](C)[C@@H]3C=CC(=O)[C@@]3(C)C[C@H]12	72.3	n	x	x	x	61.1
C[N+]1=C(/C=C/Nc2ccccc2)C(C)(C)c2ccccc21	n	n	n	n	n	63.2	Gli antag conf=65.9;Gli cytotox=26.2;Wnt3a cs=n
COc1cc2cc(C(=O)N3CC(COS(C)(=O)=O)c4ccc(O)cc43)[nH]c2c(OC)c1OC (centres undefined)	x	x	89.6	94.5	n	94.0

From PubChem
